Measurements: the supplement of paper PMC6555819

How the values were obtained:
Assay in all cases: PBM binding z-score (relative to random genomic background probes); higher = stronger binding; sequences stand for … in GC…GCGATTGACAGCGTAGAATGAAGG
[1] = tested on: PPARg:RXRa DBDmut IVT, anti-RXR (DBD mutation: RXRa K156A/R161A, NR concentration 270 nM, RXRa partner concentration 90 nM)
Procedure, shortened: (§1)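 The probes on custom Agilent 4×180K protein-binding microarrays were double-stranded, with 34-nt variable regions bearing direct-repeat seeds, single-nucleotide variants, half-site ablations and random human genomic background sequences. Incubation lasted 1 h with ligand-free nuclear receptor dimers in PBS pH 7.4, 2% milk, 0.02% Triton X-100, 1 mM DTT, 0.2 mg/mL BSA and 0.4 mg/ml salmon testes DNA. Antibodies against each partner (one per run) detected bound dimers, and fluorescence scans were regression-normalized. Binding z-scores take the random background probes as reference.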

[2] = tested on: PPARg:RXRa IVT, anti-PPARg (NR concentration 270 nM, RXRa partner concentration 90 nM)
Procedure, shortened: as §1

[3] = tested on: PPARg DBDmut:RXRa IVT, anti-PPARg (DBD mutation: PPARg1 K132A/R137A, NR concentration 270 nM, RXRa partner concentration 90 nM)
Procedure, shortened: as §1

[4] = tested on: PPARg DBDmut IVT, anti-PPARg (DBD mutation: PPARg1 K132A/R137A, NR concentration 270 nM)
Procedure, shortened: as §1

[5] = tested on: PPARg homodimer (NR concentration 180 nM)
Procedure, shortened: as §1

[6] = tested on: PXR:RXRa (NR concentration 270 nM, RXRa partner concentration 90 nM)
Procedure, shortened: as §1

[7] = tested on: PXR homodimer (NR concentration 270 nM)
Procedure, shortened: as §1

[8] = tested on: RARa:RXR (NR concentration 270 nM, RXRa partner concentration 90 nM)
Procedure, shortened: as §1

[9] = tested on: RARa homodimer (NR concentration 270 nM)
Procedure, shortened: as §1

[10] = tested on: RARb:RXRa (NR concentration 270 nM, RXRa partner concentration 90 nM)
Procedure, shortened: as §1

[11] = tested on: RARb homodimer (NR concentration 270 nM)
Procedure, shortened: as §1

[12] = tested on: RARg:RXRa (NR concentration 270 nM, RXRa partner concentration 90 nM)
Procedure, shortened: as §1

[13] = tested on: RARg homodimer (NR concentration 270 nM)
Procedure, shortened: as §1

[14] = tested on: RXRa DBDmut IVT, anti-RXR (DBD mutation: RXRa K156A/R161A, NR concentration 90 nM)
Procedure, shortened: as §1

[15] = tested on: RXRa homodimer (NR concentration 180 nM)
Procedure, shortened: as §1

[16] = tested on: THRa:RXRa (NR concentration 90 nM, RXRa partner concentration 90 nM)
Procedure, shortened: as §1

[17] = tested on: THRa homodimer (NR concentration 90 nM)
Procedure, shortened: as §1

[18] = tested on: VDR homodimer (NR concentration 270 nM)
Procedure, shortened: as §1

Sequence	PBM binding z-score [1]	PBM binding z-score [2]	PBM binding z-score [3]	PBM binding z-score [4]	PBM binding z-score [5]	PBM binding z-score [6]	PBM binding z-score [7]	PBM binding z-score [8]	PBM binding z-score [9]	PBM binding z-score [10]	PBM binding z-score [11]	PBM binding z-score [12]	PBM binding z-score [13]	PBM binding z-score [14]	PBM binding z-score [15]	PBM binding z-score [16]	PBM binding z-score [17]	PBM binding z-score [18]
ATCGAAAGGTAGAGGTGAGTATAGAGAAAGGGAA	-0.16	0.688	0.622	0.766	0.946	0.265	0.595	0.402	0.765	1.28	1.19	0.75	1.07	-0.488	0.652	0.94	0.25	0.0183
CTCGTAAGGTCGTGCTCAGGTGAGTATACCAAAC	0.319	1.17	0.192	0.162	1.03	2.23	-0.00148	3.61	-0.224	2.83	2.05	3.84	2.77	2.39	2.68	4.18	2.99	1.5
GCTATTAGTTGAAAGGGCAACCCAATGATTCTCG	0.127	0.818	-0.129	0.251	1.44	0.791	0.511	1.27	0.81	2.08	1.98	1.31	1.34	1.09	1.3	0.458	-0.122	0.235
GGAACGAGGACAAGTTGATAGCAGAGTTTGATGG	0.934	0.446	-0.104	-0.565	-0.282	0.0933	0.0308	0.108	-0.522	1.32	0.51	0.796	1.26	1.62	0.0511	2.53	1.58	0.892
CCTACTGGGCCATCGGGTCATTGATATCAACGTT	3.69	5	0.365	-0.0654	1.81	1.9	-0.0623	2.47	-0.279	1.9	2.25	2.25	1.72	-0.759	1.89	2.86	1.94	1.68
TCTCGGAGTACACGAAGGTCAGAGCTTTCCAGAG	1.19	0.734	-1.26	-1.48	1.11	2.01	0.814	2	-0.696	2.58	3.09	2.44	2.29	1.01	1.77	1.58	-0.377	2.03
ACTCGTAGGACAAAGGTCAGAGCTACGCCAGTGA	1.2	3.67	0.241	0.756	4.17	3.73	0.25	4.94	1.41	4.18	4.29	5.58	4.82	1.14	5.3	2.92	0.244	0.657
CCTGCTAGGTCATGGTCAGCTCATCTACAGTATG	4.36	3.86	-0.0537	-0.157	1.09	1.52	-0.186	2.4	0.349	4.08	3.46	3.88	4.57	1.95	2.65	3.24	1.26	0.458
GCAGACAGGTGAAACGCAAGTAACTCAGGGTGGC	0.725	0.495	-0.728	-0.714	-0.578	-0.359	-0.754	-0.0735	-0.461	0.562	-0.222	0.227	0.311	-0.514	0.606	0.23	-0.701	-0.62
CCTCGGAGGACAACAGGAGGTAAGAGCTGCCAGA	-0.141	-0.621	-1.15	-1.44	0.0253	-0.402	-0.651	-0.0361	0.0272	0.846	0.361	0.652	1.09	-0.216	-0.00959	0.811	-0.12	-0.145
TTACCAAGGTGAAGGTCCTTGATCCCTCTGTAGA	1.64	2.67	-0.58	-0.0809	-0.00432	0.544	-0.323	1.01	-0.146	1.75	1.32	0.466	0.274	-0.201	0.918	1.95	0.841	-0.203
AGAATGAGGTTATTAATATCAGGGAATTGCGGTC	2.96	2.52	1.52	0.456	0.953	1.27	0.447	1.32	0.74	1.18	0.652	1.03	0.749	1.73	1.62	2.05	0.737	1.2
TGAATGAGGTTATAAGATCAGGCAACGTTGCAAA	0.78	1.81	1.1	0.207	0.125	0.75	-0.349	1.52	0.212	1.24	0.151	1.57	0.908	0.405	2.11	1.85	0.127	0.105
CCTACTGGGCCACGACAGGTCATTGATTCAGTGA	5.23	5.51	1.69	-0.106	0.946	1.97	0.00199	2.15	-0.183	2.01	2.31	1.95	1.52	-0.438	1.56	2.74	0.324	0.706
CTGAGTAGGTTATGGGGCATTCAGGCAACGGTGA	4.73	4.47	0.603	-0.059	0.463	0.0232	0.0116	0.559	-0.472	0.942	0.905	0.544	0.679	-0.017	0.713	0.647	-0.0528	-0.0687
TCGAGTAGGTTATCAATGGGGCATTCAGCTTTCT	3.08	1.84	-0.103	-0.254	-0.00524	0.223	-0.333	0.202	-0.0483	0.739	0.483	0.919	0.272	0.822	0.432	0.0952	-0.223	-0.119
CCAGACAGGTGAGAAGGTAACTGAGCCTCGATTA	0.955	0.477	-0.278	-0.535	0.591	-0.214	0.124	0.14	0.118	0.396	0.357	0.527	0.335	-0.107	0.0427	0.121	-0.33	-0.0729
CCTACTGCGCCAAGGTCATTGATCAGTCAAAGCA	0.265	0.978	-0.442	-0.653	2.68	3.85	2.48	3.83	1.07	3.51	3.46	3.72	2.98	2.48	3.42	3.54	3.12	4.13
CGAACTAGGTCAGAACAGGACCGTGAAGGATGAT	7.33	7.06	2.11	0.843	0.797	0.0175	-0.758	0.594	-0.383	2.73	1.66	2.43	3.01	0.494	1.17	1.56	-0.264	-0.342
CGTCCAAGATCAATGCTAGGTCAGTGAAAGCATT	0.0283	0.44	-0.261	0.071	0.835	0.204	0.467	0.725	0.103	1.7	2.31	1.93	1.33	0.097	0.272	1.75	0.486	0.299
CAAACTAGGTCACCGGAAGTTCAAAGTCCGCATG	8.47	9.21	5.32	4.81	7.04	6.19	6.26	5.86	1.72	4.85	4.69	7	6.24	2.68	4.64	3.85	2.14	4.8
CAAACTAGGTCACCGGAAGGTCAATGTCCGCATG	8.58	8.99	1.98	1.35	6.39	5.65	1.15	6.94	1.41	5.25	5.62	8.18	7.34	2.27	5.58	4.36	2.94	3.01
CCTTACGGGTCACTCCAGGTTACAGCATCGGAGT	2.73	4.01	0.164	-0.572	1.91	4.66	0.311	3.94	0.566	3.86	3.31	4.27	4.33	1.46	4.26	5.28	0.933	1.56
ACTATTAGTCGACTTAGGGCAACCGATACGACGC	0.19	0.646	0.629	1.12	-0.309	-0.188	-0.351	0.128	-0.494	0.711	0.58	0.342	0.707	0.415	0.416	1.09	0.02	-0.338
GGAACGAGGGCAAAGTTGATCGCATCTGTCGACG	3.98	4.13	-0.0459	-0.518	0.458	0.924	0.152	1.42	-0.502	2.32	1.19	1.83	1.8	2.72	1.92	1.19	-0.32	1.61
CCGACTGGGCCAGAAAGGTTACCATACCATCCGG	0.593	0.483	-0.91	-1.13	0.203	0.831	-0.302	1.83	-0.242	1.47	1.97	1.28	0.921	-0.772	1.58	1.04	-0.354	0.0109
CGTCCAAGGCCAAAGGTCAGTGAAGAGATGACGG	0.453	3.33	-0.0649	-1.23	3.96	4.26	0.612	5.8	1.79	4.58	4.6	5.87	5.18	1.13	5.47	3.24	0.341	0.884
CTAGAAAGGTCGTGCTCAGGTGAGTATACCAAAC	0.638	1.62	-0.0853	0.547	1.73	2.82	0.0874	4.02	0.32	3.63	2.93	4.96	3.62	2.16	4.44	4.02	0.909	0.842
ACTAGCAGGCCAAGGCTCACTCAAGATTAGTCCG	1.13	0.144	-0.648	-0.572	-0.478	-0.766	-0.282	-0.478	-0.56	0.257	-0.234	-0.222	0.0156	-0.206	-0.0748	-0.43	-0.144	-0.802
